Compound activity deposited in PubChem BioAssay by National Center for Advancing Translational Sciences (NCATS).
Only some compounds are listed: those with a hit (about 8.9% of all), similar ones and a draw of the others.
SW480 rerep = A quantitative high throughput screen for small molecules that induce DNA re-replication in SW480 colon adenocarcinoma cells; SW480 DNA re-replication, Hoechst DNA content imaging, 48 h; Potency, µM (titrated, usually from 46.1 µM), for inactives: top-dose re-replication activation, most hits filed as activators; 1.8% of 340,000 active; note: potency is the fitted concentration of half-maximal effect; % of control where 0% means no effect; nearly all actives have a fitted effect of over 55% in size
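Cells (250 per well) received 23 nL compound or DMSO by pin tool and were kept 48 hr at 37 C, 5% CO2. Nuclei were then stained with Hoechst for 40 min and scanned for DNA content.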
KB-V1 MDR tox = qHTS assay for MDR1-selective chemotherapeutics: Primary screen using the drug-selected MDR subline cells KB-V1; KB-V1 MDR cells viability, CellTiter-Glo, 72 h; 3.4% of 400,000 active; Potency, µM (series often up to 46.1 µM), most hits filed as cytotoxic; note: potency is the fitted concentration of half-maximal effect; % is set by controls: 0 for no effect and ±100 for the full control effect; nearly all actives have a fitted effect of over 60% in size
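Readout: CellTiter-Glo luminescence, 10 min after addition. Cells: KB-V1 MDR subline, 72 h at 37 degrees C with compound. Analysis: corrected, normalized data fitted to concentration-effect curves.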
KB-3-1 cytotox = qHTS assay for MDR1-selective chemotherapeutics: Primary screen using the parental adenocarcinoma cell KB-3-1 | AID 1347075, 2019 | 1.4% of 400,000 active | KB-3-1 viability, CellTiter-Glo ATP luminescence, 72 h | Potency, µM (top dose mostly 46.1 µM), usual class: cytotoxic; note: potency is the fitted concentration of half-maximal effect; % is set by controls: 0 for no effect and ±100 for the full control effect; nearly all actives have a fitted effect of over 60% in size
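72 h, 37 °C compound treatment of KB-3-1 parental cells; CellTiter-Glo added, 10 min, luminescence read. Data corrected against DMSO-only plates and normalized before curve fitting.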
MCF10A rereplic = A quantitative high throughput screen for small molecules that induce DNA re-replication in MCF 10a normal breast cells. MCF 10A DNA re-replication, Hoechst nuclear intensity, 48 h. Potency, µM (titrated, usually from 46.1 µM), inactives show at the top dose activity, positive = re-replication, usual class: activators. 2.9% of 350,000 active. AID 624296, 2012; note: potency is the fitted concentration of half-maximal effect; % of control where 0% means no effect; nearly all actives have a fitted effect of over 50% in size
DRD3 agonist = qHTS of D3 Dopamine Receptor Agonist: qHTS; AID 652048, 2013; D3R DiscoveRx beta-arrestin cells, luminescence, 90 min; max activation, %; 0.58% of 410,000 active; D(3) dopamine receptor (Homo sapiens), P35462; in the data active = max activation above about 30%; note: 0% is about no effect
Target sequence (P35462 whole entry, looked up): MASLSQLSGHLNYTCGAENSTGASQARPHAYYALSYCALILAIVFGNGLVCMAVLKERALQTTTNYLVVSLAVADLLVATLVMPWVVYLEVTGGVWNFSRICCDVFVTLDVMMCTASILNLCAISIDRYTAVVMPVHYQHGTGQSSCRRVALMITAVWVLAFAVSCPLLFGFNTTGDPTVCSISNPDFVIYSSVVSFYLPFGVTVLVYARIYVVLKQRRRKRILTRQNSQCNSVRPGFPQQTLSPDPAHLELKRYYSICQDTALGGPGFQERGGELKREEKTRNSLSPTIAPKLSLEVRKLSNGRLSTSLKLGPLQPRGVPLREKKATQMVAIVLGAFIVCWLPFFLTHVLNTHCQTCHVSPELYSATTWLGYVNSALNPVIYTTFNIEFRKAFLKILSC
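Agonist mode: compounds and dopamine controls were applied to plated cells for 90 min at 37 degrees C after an overnight attachment at 1500 cells/well. Luminescent read-out followed 30 - 60 minutes at room temperature with DiscoveRx detection reagent.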
D3 antag = qHTS of D3 Dopamine Receptor Antagonist: qHTS | AID 652054, 2013 | 2.5% of 360,000 active | D3R cells, DiscoveRx beta-arrestin luminescence, antagonist mode; active compounds read low | D(3) dopamine receptor (Homo sapiens), P35462 | max response, negative = inhibition, %; in the data active = max response below about -50%; inconclusive = no clear call, values can overlap the other calls; note: % is set by controls: 0 for no effect and ±100 for the full control effect
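Cells plated overnight at 1500 cells/well, then exposed to library compounds with dopamine controls for 90 minutes at 37 degrees C. DiscoveRx reagent added for 30–60 minutes at room temperature; luminescence read, quantitative HTS format.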
The depositor's hits bear a star; i = inactive; ? = inconclusive; nt = no result given; [ ] = remark or other dose. Unless noted, calls come from the whole dose curve; as a rule, active = well fitted curve in the direction sought with a large enough effect; inconclusive = small, poorly fitted or top-dose-only effect, or another doubt; inactive = no such curve, though single readings can be large; an effect the other way counts as inactive or inconclusive.

SMILES | SW480 rerep | KB-V1 MDR tox | KB-3-1 cytotox | MCF10A rereplic | DRD3 agonist | D3 antag
Cc1ccc(S(=O)(=O)NCC(=O)NCC(=O)N(C)Cc2ccc3ccccc3c2)cc1C | 9% | 13µM* | ? | ? | 18 | -7
CCO[C@H]1OC(C(=O)N2CCOCC2)=C[C@@H](C2CC2)[C@@H]1CCCO | ? | i | i | ? | -27 | -55*
COc1ccc(C)cc1NS(=O)(=O)c1ccc2c3c(cccc13)C(=O)N2 | nt | ? | i | nt | -6 | nt
COC(=O)c1scc(-c2ccc(C)cc2)c1S(=O)(=O)Nc1ccc(OC(F)(F)F)cc1 | nt | i | i | nt | 2 | nt
COc1ccc(C(=O)N/N=C\c2ccc(OC)c(COc3ccccc3Br)c2)c(OC)c1 | 135% | 16µM* | ? | -28% | 2 | 11
Cc1cc(C)cc(C(=O)N2CC(=O)Nc3ccccc32)c1 | 0.73µM* | 3.3µM* | ? | ? | -11 | -11
Cc1ccc2c(c1)N(C(=O)N1CCC(C(=O)NCc3ccccc3F)CC1)CC(C)O2 (stereo not drawn) | nt | i | i | nt | -9 | nt
CCNc1ccc(Br)cc(C(=O)/C=C/c2ccccc2Cl)c1=O | ? | 23µM* | ? | ? | -16 | -14
CC[C@@H]1[C@H]2CCCC(=O)N3CC[C@@H](C[C@@H]1OC(=O)Nc1ccc4c(c1)OCO4)[C@@H]23 | nt | i | i | nt | nt | nt
CC(CN1CCN(C)CC1)OC(=O)c1ccc(Cl)cc1 (stereo not drawn) | 10% | i | i | ? | -11 | -14
CCOc1ccc(-c2nonc2NC(=O)c2oc3cc(Br)ccc3c2C)cc1 | nt | ? | 3.7µM* | nt | -22 | nt
O=C(NCCS(=O)(=O)N1CCN(c2cccc(Cl)c2)CC1)C(c1ccccc1)c1ccccc1 | nt | nt | nt | nt | 6 | nt
Cc1cc2oc(=O)cc(CSc3nc(N)cc(N)n3)c2cc1C(C)C | -1%[9.22 µM] | i | i | 9% | 2 | -10
CSc1ncccc1C(=O)Nc1ccccc1N1CCOCC1 | -11% | 21µM* | i | 1% | 2 | -22
COc1ccc2cc(-c3nc(Cl)c4c5c(sc4n3)CCCC5)c(=O)oc2c1 | nt | ? | i | nt | 8 | nt
Cc1ccccc1NC(=O)Nc1nc(C(N)C2CCCCC2)cs1 (stereo not drawn) | nt | i | i | nt | -11 | -84*
CSCCC(NS(=O)(=O)c1ccc(Cl)cc1)C(=O)O (stereo not drawn) | 2% | i | i | -1% | 8 | -7
Cc1ccc(NC(=O)COC(=O)c2ccccc2Cl)cc1S(=O)(=O)N(C)C | -2% | i | i | -4% | 12 | -3
Cc1ccc2nc(SCC(=O)NC3CCCc4ccccc43)[nH]c2c1 (stereo not drawn) | ? | 15µM* | ? | 15µM* | -5 | -1
Cc1ccc(CNC(=O)C2CC(c3cc(C(F)(F)F)cc(C(F)(F)F)c3)=NO2)o1 (stereo not drawn) | ? | i | i | 9.2µM* | -3 | 14
CN(C)CCC(=O)c1ccc2c(c1)OCO2 | ? | i | ? | 7.3µM* | -2 | -61*
Cc1ccccc1-c1nc(SCC(=O)NCC2CCCO2)c2c(=O)n(C)c(=O)n(C)c2n1 (stereo not drawn) | nt | i | i | nt | -8 | nt
OC1(c2ccc(Cl)cc2)CCN(Cc2c[nH]c3ccccc23)CC1 | 4% | i | i | -17% | -86 | -101*
Cn1c2c(c(=O)n(C)c1=O)C(C(F)(F)F)(C(F)(F)F)N=C(CCC1CCCCC1)N2 | 18% | ? | 23µM* | ? | 15 | 23
COc1cc(/C=C2\S/C(=N/S(=O)(=O)c3ccccc3)NC2=O)c([N+](=O)[O-])cc1OC | -8% | i | i | ? | -4 | -88*
SMILES | SW480 rerep | KB-V1 MDR tox | KB-3-1 cytotox | MCF10A rereplic | DRD3 agonist | D3 antag
Cc1ccc(-c2nc3c(c(=O)[nH]c(=O)n3Cc3ccccc3)n2Cc2ccccc2)o1 | ? | ? | i | ? | -4 | 4
CCN(CC)CCN(C(=O)c1ccc2c(c1)CCCC2)c1nc2ccc(C)cc2s1 | 5% | i | i | ? | -10 | -51*
Cc1cc2ccccc2c[n+]1CC(=O)c1ccc(F)cc1 | nt | i | i | nt | nt | nt
COc1ccc(C(CNC(=O)COc2cccc(C)c2)N2CCCC2)cc1 (stereo not drawn) | 3% | i | i | -8% | -3 | -76*
COc1cc(OC)c2c(-c3ccccc3)cc(=O)oc2c1C(CCN1CCCC(C)C1)c1ccc2c(c1)OCO2 (stereo not drawn) | -4% | ? | ? | 13% | -51 | -70*
COc1ccccc1NC(=O)c1ccc(COc2ccccc2Br)o1 | 1% | i | i | ? | -3 | 11
COc1ccc(/C=N/Nc2cc(C)nc3ccc(Br)cc23)cc1 | 16µM* | 16µM* | ? | 12µM* | -8 | 5
Cc1ccc(NC(=S)NCC23C=CC(O2)C2C(=O)N(c4ccc(C)cc4)C(=O)C23)cc1 (stereo not drawn) | ? | 13µM* | i | ? | 2 | 12
O=C(OCCN1CCOCC1)C(c1ccccc1)c1ccccc1 | -8% | i | i | 6% | -12 | ?
CC(=O)c1c(C)nc(-c2ccccc2)nc1NC(=O)C(C)C | -5%[9.22 µM] | i | i | 3% | -8 | 4
Cc1ccc(Cc2nc(-c3ccncc3)no2)cc1 | -10% | i | i | 4% | 11 | 18
CSc1ncc(C(=O)Nc2c(C)cccc2C)c(-c2ccccc2)n1 | nt | i | i | nt | -2 | nt
Cc1cc(N2CCN(S(=O)(=O)c3ccc(Cl)c(Cl)c3)CC2)c2ccccc2n1 | 7% | ? | 21µM* | ? | 5 | 30
Cc1ccc(S(=O)(=O)N2CCC(C(=O)N/N=C/c3ccccc3[N+](=O)[O-])CC2)cc1 | ? | 13µM* | i | -3% | 3 | 9
Cc1ccc(C2C3=C(CC(C)(C)CC3=O)Nc3onc(C)c32)cc1 (stereo not drawn) | -6% | i | i | 1% | 7 | ?
